This is part of a sample that, as a whole, favours compounds with a hit. Of some 83,000 tested, about 20% had one in any assay.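 48-hour exposure, single concentration, 96-well plates; percent growth endpoint where 0 means no net growth. Active: below 10.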 Active and inactive are the calls of the source.
Tests used:
Assay in all cases: NCI-60 one-dose screen, 48 h (100 = growth as untreated, 0 = no growth, -100 = all killed)
Conditions in all cases: 10 µM unless noted
[1] = tested on: NCI-H23 lung
[2] = tested on: NCI-H226 lung
[3] = tested on: NCI-H322M lung
[4] = tested on: HOP-62 NSCLC
[5] = tested on: NCI-H460 lung
[6] = tested on: NCI-H522 lung
[7] = tested on: A549/ATCC NSCLC
[8] = tested on: 786-0 renal
[9] = tested on: COLO 205 colon
[10] = tested on: DU-145 prostate
[11] = tested on: K-562 leukemia
[12] = tested on: MALME-3M melanoma
[13] = tested on: MDA-MB-231 breast
[14] = tested on: RXF 393 renal
[15] = tested on: SF-268 CNS
[16] = tested on: SF-295 CNS
[17] = tested on: SF-539 CNS
[18] = tested on: UACC-257 melanoma
[19] = tested on: M14 melanoma
[20] = tested on: HOP-92 NSCLC

Measured: growth

COc1ccc(C2[C@@H](c3ccccc3)C(=O)N2c2cc(OC)c(OC)c(OC)c2)cc1F (some centres undefined)
inactive: [1] 25.3% | [2] 66.6% | [3] 38.2% | [4] 19.1% | [8] 13.9% | [10] 11% | [12] 69.1% | [13] 32.3% | [14] 13.5% | [15] 31.5% | [17] 14.8% | [18] 20.8%
active: [5] 5.92% | [6] -34.2% | [7] 8.88% | [9] -48.2% | [11] 5.35% | [16] 0.875% | [19] 4.59%

Cc1ccc(NC(=O)c2sc3nc(C)c(C(O)c4ccccc4)cc3c2N)cc1 (centres undefined)
active: [5] 2.88% | [6] 7.09% | [9] -15.8% | [11] 6.23% | [16] 4.89% | [17] -4.25%
inactive: [1] 26.4% | [2] 57.4% | [3] 56.8% | [4] 31.2% | [7] 22.7% | [8] 40.3% | [10] 23.9% | [12] 49.1% | [13] 15.9% | [14] 39.3% | [15] 49.5% | [18] 60.2% | [19] 16.3%

O=C1NC(=O)C(c2coc3cc(Br)ccc23)=C1c1c[nH]c2ccccc12
inactive: [1] 77.5% | [2] 67.2% | [3] 77.7% | [4] 38.9% | [5] 19.5% | [6] 51.1% | [7] 33.5% | [8] 69.5% | [9] 35.1% | [10] 65.1% | [11] 11.5% | [12] 66.2% | [13] 59.4% | [14] 75.3% | [15] 43.1% | [16] 71.1% | [17] 64.7% | [18] 72% | [19] 31.5%

Cc1c2ccccc2nc2cc3c(cc12)[C@H]1CC[C@]2(C)C(=O)CC[C@H]2[C@@H]1CC3
inactive: [1] 98.5% | [2] 91.8% | [3] 98.5% | [4] 105% | [5] 97.3% | [6] 81.6% | [7] 86.5% | [8] 98% | [9] 109% | [10] 106% | [11] 90.2% | [12] 108% | [13] 91.6% | [14] 101% | [15] 89.5% | [16] 99.9% | [17] 96.5% | [18] 98.3% | [19] 102%

O=[N+]([O-])c1ccccc1Nc1ccc2ccccc2c1
inactive: [1] 97.7% | [2] 97.1% | [3] 108% | [4] 82.7% | [5] 84.4% | [6] 87.8% | [7] 47.8% | [8] 83.5% | [9] 72.5% | [10] 107% | [11] 84.8% | [12] 106% | [13] 91.9% | [14] 133% | [15] 95.5% | [16] 98.3% | [17] 97% | [18] 92.8% | [19] 91.3%

COc1cc(-c2ccc(-c3ccc(C(=N)N)cc3)s2)cc(OC)c1OC
inactive: [1] 84.4% | [2] 82.5% | [3] 73.2% | [4] 59.1% | [5] 37.1% | [6] 62.4% | [7] 75.4% | [8] 69.4% | [10] 63.6% | [12] 32.7% | [13] 53.2% | [14] 80.9% | [15] 65.1% | [16] 46.2% | [17] 47.1% | [18] 63.5% | [19] 47.9%
active: [9] -41.8% | [11] 1.05%

C/C(=N\Nc1ccccc1)c1ccc(NC2=CC(=O)c3ccccc3C2=O)cc1
inactive: [1] 21.4% | [2] 80.8% | [3] 79% | [4] 46.1% | [5] 23.5% | [6] 42.9% | [7] 48.5% | [8] 94.1% | [9] 88.2% | [10] 50.7% | [11] 19.4% | [13] 62.4% | [14] 92.1% | [15] 64.4% | [16] 55.2% | [17] 92.9% | [18] 67.9% | [19] 26.3%
active: [12] -65%

C=C(C)[C@@H]1CC[C@]2(COC3CCCCO3)CC[C@]3(C)[C@H](CC[C@@H]4[C@@]5(C)C=C(C=O)C(=O)C(C)(C)[C@@H]5CC[C@]43C)[C@@H]12 (some centres undefined)
active: [1] -58.9% | [2] 1.68% | [3] 8.97% | [4] -68% | [5] -47.2% | [6] -75% | [7] -63.5% | [8] -86.2% | [9] -32% | [10] -94.3% | [11] -24.9% | [12] -75.4% | [13] -37.7% | [14] -85.7% | [15] -67.1% | [16] -95.5% | [17] -74.3% | [18] -28.5% | [19] -62.9%

CN(C)CCCn1c2c(c3ccncc3c1=O)C(=O)c1ccccc1-2
active: [1] -23.1% | [2] -53.1% | [4] -11.4% | [5] -9.77% | [20] -18.1% | [6] -22.5% | [8] 5.98% | [10] -8.23% | [11] -61.6% | [12] -55.8% | [13] 8.66% | [14] -15.7% | [15] -15.3% | [16] 1.81% | [17] -17% | [18] -30.3% | [19] -36.5%
inactive: [3] 21.2% | [7] 30.2% | [9] 10.6%

CS(=O)(=O)Nc1cc(-c2ccc3ncnc(Nc4ccc(OCc5ccccn5)c(Cl)c4)c3c2)cnc1Cl
active: [1] -8.13% | [3] 9.88% | [5] 9.64% | [6] -18.3% | [9] -90.9% | [12] -35.7% | [13] 2.29% | [14] -31.4% | [16] -2.49% | [17] -11.7%
inactive: [2] 21.2% | [4] 15.3% | [7] 11.8% | [8] 22.2% | [10] 16.5% | [11] 21.1% | [15] 10.9% | [18] 14.3% | [19] 30%

C=C[C@@]1(C)CC(=O)[C@@H](C(C)(C)c2cn(C)c3ccc(Br)cc23)C[C@@H]1O[Si](C)(C)C(C)(C)C
inactive: [1] 98.3% | [2] 83.9% | [3] 101% | [4] 111% | [5] 101% | [6] 94.4% | [7] 102% | [8] 97.4% | [9] 104% | [10] 95.4% | [11] 104% | [12] 92.2% | [13] 96.6% | [14] 108% | [15] 96.5% | [16] 103% | [17] 97.3% | [18] 103% | [19] 91.7%

COc1ccc(CN2C(=O)OC(C)(COC(C)=O)C2=O)cc1 (centres undefined)
inactive: [1] 108% | [2] 98.1% | [3] 99% | [4] 106% | [5] 111% | [6] 91.4% | [7] 94.5% | [8] 106% | [9] 119% | [10] 107% | [11] 94.5% | [12] 102% | [13] 103% | [14] 105% | [15] 102% | [16] 99.7% | [17] 96% | [18] 100% | [19] 105%

O=C(c1ccc(Br)cc1)C(Br)C(c1ccc(Cl)cc1)C(c1ccccc1)[N+](=O)[O-] (centres undefined)
inactive: [1] 91.4% | [2] 99.3% | [3] 101% | [4] 99.7% | [5] 95.5% | [6] 85.7% | [7] 93.8% | [8] 90.3% | [9] 110% | [10] 97.5% | [11] 106% | [12] 86.2% | [13] 85.4% | [14] 77.2% | [15] 90.2% | [16] 95.1% | [17] 96% | [18] 102% | [19] 92.8%

O=Nc1ccc(NC(=O)Nc2ccc([N+](=O)[O-])cc2)cc1
inactive: [1] 87.5% | [2] 99.6% | [3] 103% | [4] 110% | [5] 91.5% | [6] 78.8% | [7] 95.6% | [8] 86.5% | [9] 116% | [10] 113% | [11] 58.8% | [12] 102% | [13] 87% | [14] 119% | [15] 104% | [16] 98.1% | [17] 101% | [18] 104% | [19] 102%

CCOC(=O)c1c(C)nc2c(c1N)C(=O)C(=O)N2Cc1ccc(OC)cc1
inactive: [1] 59.6% | [2] 90.8% | [3] 99.5% | [4] 40.1% | [5] 101% | [6] 41.3% | [7] 88% | [8] 39.7% | [9] 123% | [10] 84.7% | [11] 28.8% | [12] 58.7% | [13] 79.7% | [14] 87.9% | [15] 64.7% | [16] 74.3% | [17] 45.5% | [18] 76.2%

C=CC(CC(c1ccccc1)(c1ccccc1)c1ccccc1)N(CC)CC (centres undefined)
inactive: [1] 71.7% | [2] 75.7% | [3] 90% | [4] 87.5% | [5] 62.6% | [6] 84.1% | [7] 82.5% | [8] 67.8% | [9] 64.5% | [10] 58.8% | [11] 25.4% | [12] 54% | [13] 53.4% | [14] 40.6% | [15] 73.9% | [16] 78.8% | [17] 69.1% | [18] 79.3% | [19] 30.1%
